Each structure is given as a SMILES string. Results filed as inconclusive are left out. Activity calls are given as the source filed them. Calls come from the whole dose curve; as a rule, active = well fitted inhibition curve with a large enough effect; inconclusive = small, poorly fitted or top-dose-only effect; inactive = no such curve, though single readings can be large or run the other way.
Potency is the fitted concentration of half-maximal effect.

This assay addresses Retinaldehyde dehydrogenase 3 (Homo sapiens) (UniProt P47895). The assay can be described thus: qHTS for Inhibitors of the Aldehyde Dehydrogenase Family (ALDH1A3) Confirmatory screens (AID 2061311). Note: nearly all actives have a fitted effect of over 60% in size. The following applies: ALDH inhibition qHTS; series mostly up to 46 µM.
Regarding `N#CNC(=O)c1ccc(-n2cccc2/C=C2\NC(=O)N(CC(=O)Nc3cccc(F)c3)C2=O)cc1`, the Potency result was “inactive”. With `CCOC(=O)c1c(-c2ccccc2)no[n+]1[O-]`, the Potency result is “inactive”. For the compound `c1cn2cc(-c3ccc4cn[nH]c4c3)nc(Nc3ccc(N4CCOCC4)cc3)c2n1`, the Potency result was “inactive”. In the case of `O=C(Nc1ncc([N+](=O)[O-])s1)c1ccccc1O` it was 0.449 µM (active); in that of `O=C(O)CN1C(=O)N/C(=C\c2cccn2-c2ccc(P(=O)(O)O)cc2)C1=O`, “inactive”; in that of `O=c1[nH]c(CN2CCOCC2)nc2sc3c(c12)CCC3`, 11.3 µM (active). Then `Cc1nnc(CN(C)c2ncnc3ccc(-c4ccc5c(c4)OCO5)cc23)o1`, with 20.1 µM (active); and `S=C(Nc1ccccn1)c1ccccn1`, with 6.34 µM (active); and `CC(C)(C)Nc1nc(C#N)nc(Nc2ccccc2)n1`, with “inactive”.

Take `CN(C)c1cccc(-c2csc(N3CCC(C(N)=O)CC3)n2)c1`: the Potency is 12.7 µM (active). As to `Cc1cc(C)nc(NC(=S)N2CCN(c3ccc4nsnc4c3)CC2)c1`, the Potency is 1.13 µM (active). Then `Cc1ccc(-c2no[n+]([O-])c2C#N)cc1`, with “inactive”; and `CC(=O)c1ccc(N2CCN(S(=O)(=O)c3ccc4c(c3)n(C)c(=O)n4C)CC2)cc1`, with 2.01 µM (active); and `Cc1noc(C)c1-c1ccc2ncnc(NCc3ccc(F)cc3)c2c1`, with 12.6 µM (active). In the case of `Cc1c(Cl)cccc1NS(=O)(=O)c1cc2c(cc1F)NC(=O)CC2` it was “inactive”.

Turning to `CCOC(=O)c1ccc(O)c2ncc(N3CCC(C(=N)N)CC3)cc12`, the Potency is 8.96 µM (active). As to `O=S1(=O)CCN(Cc2cc(NCC3CCOCC3)c3[nH]c(-c4ccccc4)cc3c2)CC1`, the Potency was 11.3 µM (active). For the compound `Cc1cc(C)nc(NC(=S)N2CCN(c3cncc4ccccc34)CC2)c1`, the Potency is 22.5 µM (active). On to `COc1ccc(-c2csc(NC(=O)c3ccncc3NS(=O)(=O)c3ccc(C)cc3)n2)cc1`, for which the Potency result was “inactive”.

In the case of `O=S(=O)(Nc1cc(O)cc2cccnc12)c1ccc(Cl)s1`, the Potency is 0.504 µM (active). Take `Cc1noc(C)c1N[S+](=O)([O-])c1ccc(NC(=O)Cc2ccc(Cl)c(Cl)c2)cc1`: the Potency was 6.31 µM (active). Turning to `O=C1CCc2cc(S(=O)(=O)Nc3cc(F)cc(Cl)c3)c(F)cc2N1`, the Potency entry is “inactive”.
